From PubChem BioAssay (NCI)
The panel holds about 83,000 compounds, 20% with a hit somewhere; the sample as a whole holds those more often.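 Step 1: grow cells in 96-well plates. Step 2: add test compound at a single concentration. Step 3: incubate 48 h. Step 4: record percent growth.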 A number with no mark means an inactive call. Activity calls are given as the source filed them. The calls were made as follows: active = growth percent below 10; inactive = the rest.

Test system: SF-295 CNS
Assay: NCI-60 one-dose screen, 48 h (100 = growth as untreated, 0 = no growth, -100 = all killed)
Conditions: 10 µM unless noted

Row | SMILES | growth
1 | O=C(Nc1ccccc1)Nc1ncnc2c1ncn2-c1ccc(Cl)cc1 | 76.4%
2 | CC(C)c1ccc(C(=O)Nc2nc3ccc(O)c(CN(C)C)c3s2)cc1 | 96.3%
3 | Cc1ccc(Nn2c(SCC(=O)Nc3nc(-c4ccccc4)cs3)nc(C)c2C)cc1 | 46.1%
4 | N#CC(C#N)N=Nc1ccc(Br)cc1 | 95.7%
5 | CCN1C(=S)N(c2ccccc2)C2C1NN=c1s/c(=C3\C(=O)N(C(C)C)c4ccccc43)c(=O)n12 (centres undefined) | 98.9%
6 | CSc1nc2ccccc2cc1/C=[N+](\[O-])c1ccccc1 | 86.7%
7 | CN1CCN(c2cc(Nc3cc(C4CC4)[nH]n3)nc(Nc3ccc(CC(=O)NCc4cccc(F)c4)cc3)n2)CC1 | 49.4%
8 | C=CCN=c1sc2c(n1NC(=O)c1cc3ccc1CCc1ccc(cc1)CC3)C(=O)c1ccccc1C2=O | 69.2%
9 | Cn1cc(-c2csc(-c3cn(C(=O)OC(C)(C)C)c4ccc(Br)cc34)n2)c2ccnc(Cl)c21 | 89.9%
10 | CSc1oc(C)nc1[P+](c1ccccc1)(c1ccccc1)c1ccccc1 | 78.3%
11 | C=C1C(=O)O[C@H]2[C@H]1CC/C(Cn1cc(-c3ccccc3)nn1)=C\CC[C@@]1(C)O[C@@H]21 | 75%
12 | O=S(=O)(c1ccccc1)n1cc2c(c1)-c1nc(Nc3ncccn3)sc1CC2 | 67.3%
13 | Cc1[nH]c(C(=O)Nc2ccccc2OC2CCNCC2)c(Cl)c1Cl | -20.2% (active)
14 | COc1ccc(-c2cc(-c3ccc(Cl)cc3)c(C#N)c(=O)n2Cc2ccc(C(=O)Nc3ccccc3N)cc2)cc1 | 61.1%
15 | O=C(CN1CCCCC1)Nc1nc(-c2cc3ccccc3oc2=O)cs1 | 102%
16 | Oc1ccc(Cl)cc1/C=N\NC(=S)N/N=C/c1cc(Cl)ccc1O | 11%
17 | COC12C=C/C(=C(/C(=O)OCc3ccncn3)C(=O)CCCCCCCCC3(OC)C=C/C(=C(/C(=O)OCc4ccncn4)C(=O)CCCCCCCC1)O3)O2 | -15.9% (active)
18 | COc1ccc2c(c1)N(CCO)C1=C(C(=O)OC1)C2c1cccc(F)c1 (centres undefined) | -15.6% (active)
19 | CC(=O)Oc1ccc(/C(=C(\C)c2ccc(Cl)cc2)c2ccc(OCCN3CCCCC3)cc2)cc1 | 9.07% (active)
20 | O=C(N(c1ccccc1)c1ccccc1)n1cc(I)c2nc(Cl)nc(Cl)c21 | 48.2%

Row | SMILES | growth
21 | N#Cc1nc(-c2ccccc2)oc1S(=O)(=O)N1CCN(c2ccccc2)CC1 | 105%
22 | Cc1ccc(NC(=O)c2sc3nc(C)c(Br)c(C)c3c2N)cc1 | 60%
23 | O=C(CN1C(=O)S/C(=C\C(Cl)=C\c2ccccc2)C1=O)NCCc1ccc(O)cc1 | 44%
24 | O=C(/C=C/c1cn(-c2ccccc2)nc1-c1ccc(Cl)cc1)c1ccc(F)cc1 | 172%
25 | CCOC(=O)c1c(NC(=O)c2cccc(C(F)(F)F)c2)sc2c(CN(C)C)c(O)ccc12 | 96.2%
26 | N#Cc1c(-c2ccccc2)cc(-c2ccc(Nc3nc(Nc4ccc(Cl)cc4)nc(Nc4ccc(Cl)cc4)n3)cc2)nc1N | 75.5%
27 | O=C(/C=C/c1cccs1)Nc1ncc(Cc2ccccc2F)s1 | 9.52% (active)
28 | O=S(=O)(Nc1cc(Cl)ccc1Cl)c1ccc(-c2cnc(C3CC3)o2)cc1 | 24.8%
29 | CCOC(=O)c1ccc2c(c1)nc(-c1ccccc1)n2C1CCCCC1 | 94.4%
30 | CC(=O)N1N=C(c2ccc(C(F)(F)F)c(F)c2)CC1c1[nH]c(C)c(C(=O)NCC(F)(F)F)c1C (centres undefined) | 70.9%
31 | O=C(CN1C(=O)S/C(=C\c2ccccc2)C1=O)Nc1ncc(Cc2ccccc2Cl)s1 | 100%
32 | COc1cc(OCc2cccc(Br)c2C)cc(OC)c1C=O | 86.7%
33 | COc1cc(NS(=O)(=O)c2ccc(-c3cnc(C4CC4)o3)cc2)ccc1F | 15.6%
34 | COC1=CC(c2ccc[nH]2)=N/C1=C\c1[nH]c(C)c(CC(=O)OCc2ccccc2)c1CCC(=O)OCc1ccccc1 | -62.3% (active)
35 | Clc1cccc(Nc2ncnc3ccc(-c4cnc5[nH]ccc5c4)cc23)c1 | 86.8%
36 | COc1cc2ncnc(Nc3ccc(F)c(Cl)c3)c2cc1OCC(=O)N1CCN(c2ccccc2)CC1 | 93.4%
37 | O=C1Nc2ccccc2/C1=C/c1nc2ccccc2c(=O)[nH]1 | 101%
38 | CNc1nnc2n(-c3ccccc3)c(=O)c3cnn(-c4ccccc4)c3n12 | 78.8%
39 | C=C1C(=O)O[C@H]2[C@H]1CC/C(COC(=O)c1cc3ccccc3s1)=C\CC[C@@]1(C)O[C@@H]21 | 32%
